Measured values from PubChem BioAssay.
Records with an inconclusive call do not appear. The source made the active and inactive calls.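 Rule for the calls, unless noted: active = viability loss from added drug above about 55%, and viability with drug at most 40%, in both replicates (limit read from the data, passing the limit was not always enough); inconclusive = both conditions met in only one replicate; inactive = neither replicate meets both conditions.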

What was measured:
[1] = SK-BR-3 cell growth inhibitors, pilot screen, 24 h, human (AID 572;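 active = viability at or below 10% of carrier control in both of two separate runs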;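 note: compound exposure lasted between 18 and 24 h rather than exactly 24 h; 100% = carrier-treated control wells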); details: SK-BR-3 viability, CellTiter-Glo luminescence, at 10 µM, stronger effect = lower value
[2] = HUVEC growth inhibition – cell-based, human, primary screen (AID 575;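 active = viability at or below 30% in both replicate assays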;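 note: 100% = median of untreated cell wells with 0.1% DMSO on each plate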); details: HUVEC proliferation, CellTiter-Glo luminescence, 72 h; at 10 µM; stronger effect = lower value
[3] = growth inhibitors of H69AR lung tumor, primary screen, human, duplicate replicates (AID 580;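 active = viability at or under a set limit in both replicates, limit being median viability minus 3 SD, cut at about 48% in these data, passing the limit was not always enough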;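 note: 100% = mean luminescence of untreated wells and 0% = no signal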); details: H69AR lung tumor cells viability, ATP luminescence, 72 h; at 10 µM; stronger effect = lower value
[4] = reversal of MRP1-mediated doxorubicin resistance, pilot screen, H69AR cells, doxorubicin co-treatment (AID 601); details: CellTiter-Glo, 72 h, at 10 µM; for differential viability (reversal): stronger effect = higher value
[5] = 384-well plate pilot, post-Golgi transport modulator project, inhibition of yeast transport mutant growth (AID 636; in the data active = inhibition above about 31%); details: absorbance 615 nm, about 18 h, stronger effect = higher value
[6] = growth suppression of yeast trafficking mutant, preliminary HTS, modulators of trafficking downstream of Golgi apparatus project, 1536-format plate, OD 615 nm (AID 637; in the data active = inhibition above about 30%); details: yeast transport mutant growth, absorbance 615 nm, 18 h; stronger effect = higher value
[7] = OD615 S. cerevisiae growth inhibition, permissive medium, pilot counter-assay, permissive growth control for S. cerevisiae lifespan shortening project (AID 705;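 active = growth inhibition above 25% in both replicates, a cutoff set 3 SD above the mean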); details: OD615, 24 h, at 10 µM, stronger effect = higher value
[8] = Restrictive medium S. cerevisiae growth inhibition, OD615, pilot screen of yeast lifespan reduction project, restrictive growth control (AID 706;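 active = growth inhibition above a set limit, 3 SD over mean compound inhibition, in both replicates, cut at about 43% in these data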;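 note: modified DeaD lifespan yeast strain shifted to restrictive glucose medium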); details: OD615, 48 h, at 10 µM, stronger effect = higher value
[9] = viability gain of MRP-1-high H69AR cells under doxorubicin, pilot screen, MRP-1 activator project, CellTiter-Glo, duplicate (AID 807;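 active = viability increase at or above a cutoff of the median across tested compounds plus 3 SD, cut at about 8.5% in these data, passing the limit was not always enough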;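 note: compound pretreatment 18-22 h then 72 h combined with doxorubicin; 0% = doxorubicin alone and 100% = vehicle without doxorubicin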); details: H69AR viability with doxorubicin, CellTiter-Glo luminescence; at 10 µM; stronger effect = higher value
[10] = growth suppression of beta-catenin knockout HCT116, pilot screen, human colon tumor cells (AID 823;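 active = cell viability at or below a set limit in both duplicate runs, the limit being the all-compound median minus 4 SD, cut at about 23% in these data, passing the limit was not always enough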;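 note: 0% = wells killed by 20 µM Hyamine and 100% = untreated DMSO cell wells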); details: CellTiter-Glo, 60 h, at 10 µM, stronger effect = lower value
[11] = inhibitors of the yeast RAM network, pilot screen, dse1pr::URA3 reporter, 5-FOA selection (AID 869;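 active = inhibition over a set limit, the all-compound mean plus 3 SD, in both replicate runs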;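 note: 0% = DMSO wells with no growth and 100% = 10 µM 1-NA-PP1 with full growth; RAM network block rescues cells from 5-FOA so hits raise OD615 growth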); details: S. cerevisiae dse1pr::URA3 5-FOA growth, OD615, 2 d; at 10 µM; stronger effect = higher value; strain carries analog-sensitive mutant Cbk1 kinase
[12] = RAM signaling pathway blockade in yeast – S. cerevisiae, Pdr1DBD-CYC8 efflux-inhibited sensitized strain, primary screen (AID 1298;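 active = RAM network inhibition above 8.4% in each of two replicates, 3 SD over the compound average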;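 note: 0% = DMSO untreated cells without growth and 100% = 10 µM 1-NA-PP1 full growth; higher means more yeast growth rescued from 5-FOA killing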); details: S. cerevisiae cbk1-as DSE1-URA3 strain, 5-FOA growth OD615, 2 d; at 50 µM; stronger effect = higher value
[13] = growth suppression of PTEN-deleted HCT116, pilot screen, cell-based, HCT116 clonal line, CellTiter-Glo (AID 824;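 active = viability at or below 27.92% in each of two runs, the all-compound median minus 4 SD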;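 note: 0% = 20 µM Hyamine control and 100% = vehicle cell control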); details: 60 h, at 10 µM, stronger effect = lower value
[14] = H69AR cells + 2 uM doxorubicin, measured here: viability with 2 uM doxorubicin, stronger effect = lower value
[15] = H69AR cells, compound alone cytotoxicity

| Compound | viability [1] | viability [2] | viability [3] | differential viability (reversal) ([4]; H69AR cells + 2 uM doxorubicin) | viability [4, 14] | viability [4, 15] | inhibition [5] | inhibition [6] | growth inhibition [7] | growth inhibition [8] | viability increase [9] | viability [10] | inhibition [11] | RAM network inhibition [12] | viability [13] |
| --- | --- | --- | --- | --- | --- | --- | --- | --- | --- | --- | --- | --- | --- | --- | --- |
| CCOC(=O)Cn1c(CN(C)Cc2ccccc2)nc2c1c(=O)n(C)c(=O)n2C | 94% (inactive) | 112% (inactive) | 87.1% (inactive) | -9.54% (inactive) | 96.6% | 87.1% | -7.43% (inactive) | 0.18% (inactive) | -28.8% (inactive) | -4.63% (inactive) | -2.98% (inactive) | 82.9% (inactive) | 0.24% (inactive) | -0.42% (inactive) |  |
| Cc1ccc(C)n1-c1ccc(-n2cnnn2)cc1 | 103% (inactive) | 97.5% (inactive) |  | -24.2% (inactive) | 76.6% | 52.4% | -3.47% (inactive) | -1.09% (inactive) | -9.52% (inactive) | 0.21% (inactive) | -7.7% (inactive) | 9.95% (active) | 1.65% (inactive) | 5.78% (inactive) | 10.3% (active) |
| COCCN1C=C(C(=O)OC)C(c2cc3c(cc2Br)OCO3)C(C(=O)OC)=C1 | 97% (inactive) | 89.2% (inactive) | 84.5% (inactive) | 3.38% (inactive) | 81.2% | 84.5% | -4.13% (inactive) | -1.09% (inactive) | -12.8% (inactive) | -14.6% (inactive) | -1.16% (inactive) | 58.3% (inactive) | 0.41% (inactive) | 0.62% (inactive) | 58.6% (inactive) |
| COC(=O)c1[nH]c2c(c1C)C(=O)CC(c1cc(OC)ccc1OC)C2 (centres undefined) | 98.5% (inactive) |  | 14.9% (active) | -37% (inactive) | 51.9% | 14.9% | -6.8% (inactive) | -6.33% (inactive) | -10.4% (inactive) | -8.8% (inactive) | -5.77% (inactive) | 34.6% (inactive) |  | 1.94% (inactive) | 29.4% (inactive) |
| Brc1ccc2ncnc(Nc3ccc(N4CCOCC4)cc3)c2c1 | 86% (inactive) |  | 77.8% (inactive) | -14.1% (inactive) | 91.9% | 77.8% | -2.27% (inactive) | -4.36% (inactive) | -5.24% (inactive) | 11% (inactive) | -6.53% (inactive) | 81.9% (inactive) | 1.01% (inactive) | 3.74% (inactive) | 72.9% (inactive) |
| O=C(CCNS(=O)(=O)c1cccs1)Nc1ccccc1F | 81% (inactive) | 121% (inactive) | 108% (inactive) | 8.57% (inactive) | 99.2% | 108% | -6.49% (inactive) | 0.55% (inactive) | -26.3% (inactive) | -12.8% (inactive) | -0.31% (inactive) | 90.8% (inactive) | 0.805% (inactive) | 2.55% (inactive) | 92.8% (inactive) |
| CSC1=N/C(=C\C=C\c2cccs2)C(=O)S1 | 95% (inactive) | 79.5% (inactive) |  | -15.6% (inactive) | 67% | 51.4% | -1.15% (inactive) | -6.17% (inactive) | -8% (inactive) | 0.455% (inactive) | -3.44% (inactive) | 95% (inactive) | 1.66% (inactive) | 6.92% (inactive) | 99.1% (inactive) |
| O=C(CSc1nnnn1-c1ccccc1)Nc1ccc(Cl)cc1 | 100% (inactive) | 99.1% (inactive) | 89.7% (inactive) | 6.46% (inactive) | 83.2% | 89.7% | 2.13% (inactive) | 6% (inactive) | -4.88% (inactive) | 4.24% (inactive) | -3.86% (inactive) | 74% (inactive) | 3.12% (inactive) | 2.55% (inactive) | 76.8% (inactive) |
| COc1cccc(C2C(C(=O)c3cccs3)=C(O)C(=O)N2CCCn2ccnc2)c1OC (centres undefined) | 130% (inactive) | 102% (inactive) | 109% (inactive) | 20.9% (inactive) | 88.3% | 109% | -7.47% (inactive) | 3.09% (inactive) | -6.37% (inactive) | 1.34% (inactive) | -1.56% (inactive) | 89.1% (inactive) | 0.145% (inactive) | 0.92% (inactive) | 89.5% (inactive) |
| Cc1cccc(OCC(=O)Nc2ccc(N3CCCC3)cc2)c1C | 112% (inactive) | 88.2% (inactive) |  | -3.12% (inactive) | 59.7% | 56.5% | -9.2% (inactive) | 1.64% (inactive) | 15.7% (inactive) | 14.8% (inactive) | -3.79% (inactive) | 72.4% (inactive) | 2.95% (inactive) | 5.36% (inactive) | 84.8% (inactive) |
| Cc1ccc2c(c1)C1CCCC3C1N2CC(=O)N3Cc1ccccc1 (centres undefined) | 117% (inactive) |  | 75.5% (inactive) | -5.75% (inactive) | 81.3% | 75.5% | 0.27% (inactive) | 0.97% (inactive) | -8.15% (inactive) | -24.9% (inactive) | -0.44% (inactive) |  | 2.56% (inactive) | 7.32% (inactive) | 53.3% (inactive) |
| Cc1cc(C)n2c(SCC(=O)Nc3cc(C)on3)nnc2n1 | 91.5% (inactive) | 104% (inactive) | 101% (inactive) | 21.3% (inactive) | 79.2% | 101% | -4.19% (inactive) | 5.71% (inactive) | -7.78% (inactive) | -16.6% (inactive) | 1.73% (inactive) | 102% (inactive) | 1.88% (inactive) | 3.63% (inactive) | 97.2% (inactive) |
| CCc1c(C)n([O-])c2c([n+]1=O)CCC2 | 104% (inactive) | 89.2% (inactive) | 103% (inactive) | 5.73% (inactive) | 97% | 103% | -5.54% (inactive) | -2.62% (inactive) | -8.65% (inactive) | -5.88% (inactive) | -0.78% (inactive) | 99.4% (inactive) | 0.88% (inactive) | 3.44% (inactive) | 102% (inactive) |
| Clc1cccc(-c2nnc(-c3ccccc3)o2)c1 | 57% (inactive) | 78.7% (inactive) | 76.7% (inactive) | -4.06% (inactive) | 80.7% | 76.7% | -8.92% (inactive) | 0.82% (inactive) | 8.84% (inactive) | 3.85% (inactive) | -6.09% (inactive) | 4.61% (active) | 1.33% (inactive) | 0.25% (inactive) | 21.4% (active) |
| CCOC(=O)N1CCN(C(=O)c2cnn(-c3ccccc3)c2NC(=O)c2ccccc2F)CC1 | 102% (inactive) | 98.8% (inactive) | 92% (inactive) | 12% (inactive) | 80% | 92% | -4% (inactive) | -0.73% (inactive) | 0.625% (inactive) | -2.95% (inactive) | -1.55% (inactive) | 99.4% (inactive) | -0.065% (inactive) | 1.56% (inactive) | 102% (inactive) |
| CCCn1c(=O)c(C(=O)NCc2ccccn2)c(O)c2ccccc21 | 78% (inactive) | 101% (inactive) |  | -12% (inactive) | 69.6% | 57.5% | 2.27% (inactive) | 13.6% (inactive) | 4.69% (inactive) | 12.5% (inactive) | 1.19% (inactive) | 87.4% (inactive) | -1.17% (inactive) | -1.94% (inactive) | 104% (inactive) |
| COc1ccc(NC(=O)CC2CCCCC2)cc1OC | 96% (inactive) | 94.6% (inactive) | 103% (inactive) | 12.8% (inactive) | 90.2% | 103% | -6% (inactive) | -1.09% (inactive) | -9.11% (inactive) | -10.4% (inactive) | -0.97% (inactive) | 96.3% (inactive) | 2.6% (inactive) | 6.64% (inactive) | 93.4% (inactive) |
| COc1cc(C(=O)N2CCN(c3cc(Cl)ccc3Cl)CC2)cc(OC)c1OC | 77.5% (inactive) | 20.1% (active) | 29.8% (active) | -54.3% (inactive) | 84.1% | 29.8% | -4.27% (inactive) | 0% (inactive) | -13.2% (inactive) | -8.44% (inactive) | -6.62% (inactive) |  | 0.575% (inactive) | 2.03% (inactive) | 21.5% (active) |
